Activity calls are given as the source filed them. The call rests on the fitted dose curve; in most records, active means well fitted curve in the direction sought with a large enough effect; inactive means no such curve, though single readings can be large or run the other way.
Target: Alpha-galactosidase A (Homo sapiens) (UniProt P06280)
Assay: qHTS Assay for Inhibitors and Activators of N370S glucocerebrosidase as a Potential Chaperone Treatment of Gaucher Disease: Alpha-Galactosidase Counterscreen
Details: purified enzyme, 4-MU-alpha-Gal fluorescence, 20 min; series mostly up to 57.5 µM; activity change, negative = inhibition: at the top concentration
Description: NIH Chemical Genomics Center [NCGC] NIH Molecular Libraries Probe Production Centers Network [MLPCN] MLPCN Grant: MH086442-01 Assay Submitter (PI): Wei Zheng Glucocerebrosidase (GC) catalyzes the hydrolysis of beta-glucocerebroside to glucose and ceramide in lysosomes. Mutations in the glucocerebrosidase gene result in Gaucher disease, an autosomal recessive lysosomal storage disorder. Many of the mutations encountered in patients with Gaucher disease are missense alterations that may cause misfolding, decreased stability and/or mistrafficking of this lysosomal protein. […] These inhibitors include iminosugar analogs and three non-iminosugar inhibitors identified from a previous HTS of 62,000 compounds with the wild type recombinant enzyme. However, the enhancement of enzyme activity by the chaperone action of an enzyme inhibitor must be balanced against the direct inhibition of the enzyme. An enzyme activator could also function as a chaperone by binding to the enzyme and helping to correct its misfolding and mistrafficking. While activators for GC have not yet been identified, they may have better therapeutic potential than inhibitors. Therefore the discovery and development of chemical activators may provide a new strategy for the chaperone therapy. To characterize compound selectivity, selected hits from the primary screen were screened against purified alpha-galactosidase, a related sugar hydrolase. Alpha-galactosidase is a homodimeric glycoprotein that hydrolyzes the terminal alpha-galactosyl moieties from glycolipids and glycoproteins.
NCGC Assay Protocol Summary: This is a fluorogenic enzyme assay with 4-Methylumbelliferyl alpha-D-galactopyranoside as the substrate and human […] as the enzyme preparation. Upon the hydrolysis of this fluorogenic substrate, the resulting product, […]. 4-Methyllumbelliferone, can be excited at 365 nm and emits at 440 nm. This fluorescence which can be detected by a standard fluorescence plate reader. Data were normalized to the controls for basal activity (without enzyme) and 100% activity (with enzyme). In the AC50 values were determined from concentration-response data modeled with the standard Hill equation. Assay buffer: 50 mM citric acid (titrated with potassium phosphate to pH 4.5), 0.005% Tween-20, pH 4.5. (pH 4.5 is an optimal condition for this enzyme assay) 1536-well assay protocol for the human alpha-galactosidase: (1) Add 2 ul/well of enzyme (12 nM final) (2) Add 23 nL compounds in DMSO solution. The final titration was 0.7 nM to 77 uM. (3) Add 1 ul of substrate ([…]) (4) Incubate at room temperature for 20 min. (5) Add 2 ul stop solution (1M NaOH and 1M Glycine mixture, pH 10) (6) Detect the assay plate in a ViewLux plate reader (PerkinElmer) with Ex=365 nm and Em=440nm. Keywords: MLSMR, MLPCN, NIH Roadmap, qHTS, NCGC, : Alpha-galactosidase, Fabry Disease, pharmacological chaperone, chaperone therapy

Chain of Alpha-galactosidase A (Homo sapiens) (P06280 whole entry, looked up): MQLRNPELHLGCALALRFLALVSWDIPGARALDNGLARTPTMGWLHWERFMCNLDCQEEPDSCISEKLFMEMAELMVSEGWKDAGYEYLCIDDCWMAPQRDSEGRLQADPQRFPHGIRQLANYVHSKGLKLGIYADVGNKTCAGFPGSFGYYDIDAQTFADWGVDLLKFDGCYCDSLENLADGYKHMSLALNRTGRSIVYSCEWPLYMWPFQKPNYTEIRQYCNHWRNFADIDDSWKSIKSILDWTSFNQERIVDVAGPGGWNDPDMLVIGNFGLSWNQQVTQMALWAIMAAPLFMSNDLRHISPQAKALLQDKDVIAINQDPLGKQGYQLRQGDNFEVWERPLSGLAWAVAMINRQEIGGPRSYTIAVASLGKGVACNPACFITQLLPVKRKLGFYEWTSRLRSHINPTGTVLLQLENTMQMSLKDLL

Structure (SMILES)	activity change, negative = inhibition
O=S(=O)(c1ccc(C(F)(F)F)cc1)N1CCN(c2nc(-c3ccccc3)nc3ccccc23)CC1	-13.6% (inactive)
NS(=O)(=O)c1ccc(S(=O)(=O)N2CCN(c3nc(-c4cccs4)nc4ccccc34)CC2)cc1	-10.2% (inactive)
O=S(=O)(c1cccc(Cl)c1)N1CCN(c2nc(-c3cccs3)nc3ccccc23)CC1	-10.8% (inactive)
N#Cc1ccc(S(=O)(=O)N2CCN(c3nc(-c4cccs4)nc4ccccc34)CC2)cc1	-2.99% (inactive)
N#Cc1ccccc1S(=O)(=O)N1CCN(c2nc(-c3cccs3)nc3ccccc23)CC1	-3.19% (inactive)
O=S(=O)(c1ccc2c(c1)OCCO2)N1CCN(c2nc(-c3ccccc3)nc3ccccc23)CC1	-12.6% (inactive)
CC(=O)c1ccc(S(=O)(=O)N2CCN(c3nc(-c4ccccc4)nc4ccccc34)CC2)cc1	-2.18% (inactive)
COc1ccc(-c2nc(N3CCN(S(=O)(=O)c4ccc(F)cc4)CC3)c3ccccc3n2)cc1	-10.8% (inactive)
O=S(=O)(c1ccc(Br)cc1)N1CCN(c2nc(-c3ccccc3)nc3ccccc23)CC1	-12.8% (inactive)
O=S(=O)(c1ccc(F)cc1)N1CCN(c2nc(-c3cccs3)nc3ccccc23)CC1	-9.22% (inactive)
O=S(=O)(c1ccc(Br)cc1)N1CCN(c2nc(-c3cccs3)nc3ccccc23)CC1	-8.57% (inactive)
O=S(=O)(c1ccc(OC(F)(F)F)cc1)N1CCN(c2nc(-c3ccccc3)nc3ccccc23)CC1	-4.05% (inactive)
O=S(=O)(c1ccc(OC(F)(F)F)cc1)N1CCN(c2nc(-c3cccs3)nc3ccccc23)CC1	-12.6% (inactive)
COc1ccc(S(=O)(=O)N2CCN(c3nc(-c4cccs4)nc4ccccc34)CC2)cc1OC	-9.79% (inactive)
O=S(=O)(c1ccc(Cl)cc1)N1CCN(c2nc(-c3cccs3)nc3ccccc23)CC1	-5.18% (inactive)
O=S(=O)(c1cccc(Br)c1)N1CCN(c2nc(-c3cccs3)nc3ccccc23)CC1	-6.89% (inactive)
COc1ccc(-c2nc(N3CCN(S(=O)(=O)c4ccc(C)cc4)CC3)c3ccccc3n2)cc1	-1.79% (inactive)
O=S(=O)(c1ccc2ccccc2c1)N1CCN(c2nc(-c3cccs3)nc3ccccc23)CC1	-3.64% (inactive)
O=S(=O)(c1ccccc1Cl)N1CCN(c2nc(-c3cccs3)nc3ccccc23)CC1	-18.3% (inactive)
NS(=O)(=O)c1ccc(S(=O)(=O)N2CCN(c3nc(-c4ccccc4)nc4ccccc34)CC2)cc1	-14.3% (inactive)

Structure (SMILES)	activity change, negative = inhibition
N#Cc1ccc(S(=O)(=O)N2CCN(c3nc(-c4ccccc4)nc4ccccc34)CC2)cc1	-7.6% (inactive)
O=S(=O)(c1ccc(Cl)cc1)N1CCN(c2nc(-c3cccc(Br)c3)nc3ccccc23)CC1	2.53% (inactive)
O=[N+]([O-])c1cccc(S(=O)(=O)N2CCN(c3nc(-c4cccs4)nc4ccccc34)CC2)c1	-1.82% (inactive)
CC(=O)c1ccc(S(=O)(=O)N2CCN(c3nc(-c4cccs4)nc4ccccc34)CC2)cc1	-7.55% (inactive)
O=S(=O)(c1ccc2c(c1)CCCC2)N1CCN(c2nc(-c3cccs3)nc3ccccc23)CC1	-4.94% (inactive)
O=S(=O)(c1ccc2c(c1)CCCC2)N1CCN(c2nc(-c3ccccc3)nc3ccccc23)CC1	-3.8% (inactive)
O=[N+]([O-])c1ccccc1S(=O)(=O)N1CCN(c2nc(-c3cccs3)nc3ccccc23)CC1	-7.26% (inactive)
COc1ccc(-c2nc(N3CCN(S(=O)(=O)c4ccccc4)CC3)c3ccccc3n2)cc1	-8.9% (inactive)
O=S(=O)(c1ccccc1C(F)(F)F)N1CCN(c2nc(-c3cccs3)nc3ccccc23)CC1	-3.95% (inactive)
O=S(=O)(c1ccc2c(c1)CCC2)N1CCN(c2nc(-c3ccccc3)nc3ccccc23)CC1	-8.4% (inactive)
O=S(=O)(c1ccccc1F)N1CCN(c2nc(-c3cccs3)nc3ccccc23)CC1	-14.7% (inactive)
Cc1ccc(S(=O)(=O)N2CCN(c3nc(-c4ccccc4)nc4ccccc34)CC2)cc1	-7.65% (inactive)
CCOC(=O)c1ccc(S(=O)(=O)N2CCN(c3nc(-c4ccccc4)nc4ccccc34)CC2)cc1	-7.72% (inactive)
CCOc1ccc(S(=O)(=O)N2CCN(c3nc(-c4ccccc4)nc4ccccc34)CC2)cc1	-10.2% (inactive)
O=S(=O)(c1ccccc1)N1CCN(c2nc(-c3cccs3)nc3ccccc23)CC1	-11.3% (inactive)
Cc1ccc(S(=O)(=O)N2CCN(c3nc(-c4cccs4)nc4ccccc34)CC2)cc1	-5.03% (inactive)
O=S(=O)(c1cccc(Cl)c1)N1CCN(c2nc(-c3ccccc3)nc3ccccc23)CC1	-12.9% (inactive)
O=[N+]([O-])c1ccccc1S(=O)(=O)N1CCN(c2nc(-c3ccccc3)nc3ccccc23)CC1	-2.94% (inactive)
CC(C)(C)c1ccc(S(=O)(=O)N2CCN(c3nc(-c4cccs4)nc4ccccc34)CC2)cc1	-12.9% (inactive)
O=S(=O)(c1ccccc1Br)N1CCN(c2nc(-c3cccs3)nc3ccccc23)CC1	-8.16% (inactive)

— PubChem BioAssay AID2578 (National Center for Advancing Translational Sciences (NCATS), 2010)
